Our source for the AC50, IC50 and outcome values is PubChem BioAssay.

SMILES strings stand for the structures. Records with an inconclusive call do not appear. Calls of active or inactive are those of the source. Unless noted, cut-off not given; nearly all actives show AC50 up to about 26 µM.

Assay [1] can be described thus: viability loss in pontine glioma line – cell-based, SU-DIPG-XVII, MIPE5.0, CellTiter-Glo, qHTS, dose response (AID 1347060).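 On AC50: cells exposed to compound for 48 hours before viability readout.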 The following applies: CellTiter-Glo ATP luminescence.
A short description of assay [2]: viability loss in pontine glioma line – cell-based, SU-DIPG-XIII, MIPE5.0, CellTiter-Glo, qHTS, dose response (AID 1347064; cut-off not given, nearly all actives have AC50 up to about 23 µM;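 on AC50: cells exposed to compound for 48 hours before the viability read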). The following applies: CellTiter-Glo ATP luminescence.
A short description of assay [3]: viability loss in pontine glioma line – cell-based, SU-DIPG-XXV, MIPE5.0, CellTiter-Glo, qHTS, dose response (AID 1347065).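 Further: cells exposed to compound for 48 hours before ATP readout.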 As to conditions: CellTiter-Glo ATP luminescence.
The nature of assay [4]: JHH-DIPG-1 glioma cell viability, MIPE5.0 library, CellTiter-Glo luminescence, qHTS (AID 1347067).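 Further: cells exposed to compound for 48 hours before readout.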 As to conditions: JHH-DIPG-1 glioma viability, CellTiter-Glo ATP luminescence.
Assay [5] is described as follows: growth inhibition of DIPG cells – cell-based, MIPE5.0 library, qHTS (AID 1347068; cut-off not given, nearly all actives have IC50 up to about 30 µM;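 on IC50: cells exposed to compound for 48 hours before viability readout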). As to conditions: SU-DIPG-XXV viability.

As for `CN(C)C/C=C/C(=O)Nc1cccc(C(=O)Nc2cccc(Nc3ncc(Cl)c(-c4c[nH]c5ccccc45)n3)c2)c1`, the AC50 in assay [1] is 417 nM (active); in assay [2], 332 nM (active); in assay [3] it was 263 nM (active); in assay [4], 468 nM (active). Also, the IC50 in assay [5] is 417 nM (active).

As to `CC(=O)c1cc2c(o1)C(=O)c1ccccc1C2=O`, the AC50 in assay [1] is 3320 nM (active); in assay [2] it was 934 nM (active); in assay [3] it was 2950 nM (active); in assay [4] it was 1660 nM (active). Further, in assay [5], the IC50 is 2950 nM (active).

On to `CC(=O)Nc1cc(Oc2ccc3c(nc(Nc4ccc(F)cc4F)n3C)c2C)ccn1`, for which the AC50 in assay [1] is 372 nM (active); in assay [2], 4170 nM (active); in assay [3], 118 nM (active); in assay [4], 525 nM (active). Moreover, the IC50 in assay [5] was 1050 nM (active).

Turning to `COc1cc2c(cc1OCCCN1CCCC1)N=C(N)C21CCC1`, the call in assay [1], in assay [2], in assay [3], in assay [4] and in assay [5] was inactive.

Turning to `CNC(=O)Cn1cc(-c2ccc3c(c2)C(F)CC32NC(=O)N(CC(=O)N(Cc3ccc(F)cc3)[C@@H](C)C(F)(F)F)C2=O)cn1` (stereo not given in full), the call in assay [1], in assay [2], in assay [3], in assay [4] and in assay [5] was inactive.

For the compound `[2H]c1nc(C)nc([2H])c1-c1cc(NC[C@@H](C)c2cccc3c(C(=O)NC)ccnc23)ncn1`, the compound was called inactive in assay [1], in assay [2], in assay [3], in assay [4] and in assay [5].

For the compound `CN[C@@H](C)C(=O)N[C@H](C(=O)N1CCC[C@H]1C(=O)Nc1sc(-c2ncco2)nc1-c1ccccc1)C1CCCCC1`, the compound was called inactive in assay [1], in assay [2], in assay [3], in assay [4] and in assay [5].

Regarding `Cc1c[nH]c2nc(Nc3ccc(N4CCN(C)CC4)c(F)c3)nc(-c3cccc(CC#N)c3)c12`, the AC50 in assay [1] was 2350 nM (active); in assay [2] it was 4170 nM (active); in assay [3], 4170 nM (active); in assay [4], 3720 nM (active). The IC50 in assay [5] was 3320 nM (active).

Turning to `Cc1cc(O)cc2c1[C@]1(C)CC[C@H]3C(C)(C)CCC[C@]3(C)[C@H]1C2`, the compound was classed as inactive in assay [1], in assay [2], in assay [3], in assay [4] and in assay [5].

Turning to `NC(CC1c2ccccc2Oc2ccccc21)(C(=O)O)C1CC1C(=O)O` (stereo not given), the compound was called inactive in assay [1], in assay [2], in assay [3], in assay [4] and in assay [5].

`Nc1cc(C(F)(F)F)c(-c2nc(N3CCOCC3)nc(N3CCOCC3)n2)cn1`: the AC50 was 2350 nM (active) in assay [1], 3720 nM (active) in assay [2], 742 nM (active) in assay [3] and 2350 nM (active) in assay [4]. Besides, the IC50 in assay [5] was 1860 nM (active).

Consider `Cc1ccc(NC(=O)c2ccc(CN3CC[C@H](N(C)C)C3)c(C(F)(F)F)c2)cc1Nc1nccc(-c2cncnc2)n1`, for which the AC50 is 10200 nM (active) in assay [1], 14400 nM (active) in assay [2], 16200 nM (active) in assay [3] and 11500 nM (active) in assay [4]. In addition, the call in assay [5] was inactive.

Consider `Cc1cc2cc(Oc3ccnc(Nc4cccc(CS(=O)(=O)NCCN(C)C)c4)n3)ccc2[nH]1`, for which the AC50 was 4680 nM (active) in assay [1], 8330 nM (active) in assay [2], 5900 nM (active) in assay [3] and 20900 nM (active) in assay [4]. Also, the IC50 in assay [5] is 18600 nM (active).

Turning to `COC[C@@H](c1ccc(C(F)(F)F)cc1)N1CCN(C2(C)CCN(C(=O)c3c(C)ncnc3C)CC2)C[C@@H]1C`, the compound was classed as inactive in assay [1], in assay [2], in assay [3], in assay [4] and in assay [5].

Take `Cc1c(-c2c(-c3ccc(F)o3)sc3ncnc(O[C@@H](Cc4ccccc4OCc4ccnn4CC(F)(F)F)C(=O)O)c23)ccc(OCCN2CCN(C)CC2)c1Cl`: the AC50 in assay [1] was 295 nM (active); in assay [2] it was 6610 nM (active); in assay [3] it was 132 nM (active); in assay [4], 3320 nM (active). Moreover, the IC50 in assay [5] was 1320 nM (active).

In the case of `CN(C)CCNC(=O)COc1c2cccc1Cc1cccc(c1OCC(=O)NCCN(C)C)Cc1cccc(c1OCC(=O)NCCN(C)C)Cc1cccc(c1OCC(=O)NCCN(C)C)C2`, the compound was classed as inactive in assay [1], in assay [2], in assay [3], in assay [4] and in assay [5].

As for `CCN1C(=O)N2Cc3cc(OC)cc(OC)c3[C@@H](C)C=C2C12CCN(Cc1cc(C)cc(C)c1)CC2`, the AC50 in assay [1] is 20900 nM (active); in assay [2], 18600 nM (active); in assay [3] it was 14800 nM (active); in assay [4], 18600 nM (active). Besides, the IC50 in assay [5] was 20900 nM (active).

For the compound `CC(=O)N1CCC[C@H]1C(=O)N[C@@H](Cc1cnc[nH]1)C(=O)N[C@@H](CO)C(=O)N[C@@H](CS)C(=O)N[C@@H](CC(N)=O)C(N)=O`, the result in assay [1], in assay [2], in assay [3], in assay [4] and in assay [5] was inactive.

In the case of `C=CC(=O)N1CC[C@@H](Oc2nc(Nc3ccc(N4CCC(N5CCN(C)CC5)CC4)cc3)c(C(N)=O)nc2CC)C1`, the AC50 in assay [1] is 1150 nM (active); in assay [2] it was 811 nM (active); in assay [3], 910 nM (active); in assay [4] it was 2290 nM (active). Moreover, the IC50 in assay [5] is 4560 nM (active).

`C=C1C[C@@H]2CC[C@@]34C[C@H]5O[C@H]6[C@@H](O3)[C@H]3O[C@H](CC[C@@H]3O[C@H]6[C@H]5O4)CC(=O)C[C@@H]3[C@@H](OC)[C@@H](C[C@H](O)CN)O[C@H]3C[C@H]3O[C@@H](CC[C@@H]1O2)C[C@@H](C)C3=C`: the AC50 was 2.7 nM (active) in assay [1], 42.8 nM (active) in assay [2], 1.21 nM (active) in assay [3] and 9.59 nM (active) in assay [4]. Also, the IC50 in assay [5] was 9.59 nM (active).

`COc1cc(F)ccc1-c1ncnc(Nc2cccc(CS(C)(=N)=O)c2)n1` (stereo not given): the AC50 in assay [1] was 1480 nM (active); in assay [2] it was 1480 nM (active); in assay [3], 1660 nM (active); in assay [4], 1860 nM (active). Besides, the IC50 in assay [5] was 1860 nM (active).

For the compound `CC(C)c1c2cc(-c3ccnc(NC4CCC(NC5CCOCC5)CC4)n3)ccc2nn1C` (stereo not given), the AC50 is 417 nM (active) in assay [1], 372 nM (active) in assay [2], 468 nM (active) in assay [3] and 417 nM (active) in assay [4]. Besides, the 50% inhibitory concentration (IC50) in assay [5] was 525 nM (active).

For `CN(C)C/C=C/C(=O)Nc1ccc(C(=O)N2CCC[C@@H](Nc3ncc(Cl)c(-c4c[nH]c5ccccc45)n3)C2)cc1`, the AC50 in assay [1] is 590 nM (active); in assay [2], 295 nM (active); in assay [3], 235 nM (active); in assay [4], 332 nM (active). Further, in assay [5], the IC50 is 833 nM (active).

As to `O=C(O)CNC(=O)c1nc(Cl)c2ccccc2c1O`, the compound was called inactive in assay [1], in assay [2], in assay [3], in assay [4] and in assay [5].

With `Cc1ccc(S(=O)(=O)Nc2cc(-c3ccc(C#N)s3)ccc2C)cc1`, the half-maximal activity concentration (AC50) is 46.8 nM (active) in assay [1], 52.5 nM (active) in assay [2], 33.2 nM (active) in assay [3] and 59 nM (active) in assay [4]. Moreover, the IC50 in assay [5] was 66.1 nM (active).

With `C=CC(=O)Nc1cccc(Oc2nc(Nc3ccc(N4CCN(C)CC4)cc3)nc3ccsc23)c1`, the AC50 is 8330 nM (active) in assay [1], 13200 nM (active) in assay [2], 9340 nM (active) in assay [3] and 10500 nM (active) in assay [4]. Moreover, the IC50 in assay [5] is 590 nM (active).

On to `O=C(O)CCCCN(CCc1ccccc1OCc1ccc(CCc2ccccc2)cc1)Cc1ccc(C(=O)O)cc1`, for which the compound was called inactive in assay [1], in assay [2], in assay [3], in assay [4] and in assay [5].
